The full ranking holds about 3,600 compounds; the median of “viability index relative to DMSO control” is about 0.81, and the lowest 2% start at about 0.13. Many of the other results were omitted from the sample, so the lowest values are more common in it than they were.
Test system: Plasmodium falciparum NF54 stage V gametocytes
Experiment: viability index relative to DMSO control (fraction); higher = less gametocyte killing
Details: 1.25 µM, incubation time: 72 h
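Also: Saponin-lysis sexual stage assay in serum-free medium: MitoTracker Red CMXRos staining plus saponin, high-content imaging, particle count per well divided by plate mean of DMSO wells.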

| SMILES | viability index |
| --- | --- |
| N#Cc1c(-c2ccccc2)cc(N2CCN(C3CCCCC3)CC2)n2c1nc1ccccc12 | 0.822 |
| CC(=NNC(=O)c1ccc(C)cc1)c1ccccn1 | 0.294 |
| O=C(C[n+]1cc(-c2ccc(F)cc2)n2c1CCC2)Nc1ccc(Cl)cc1 | 1.44 |
| CCC(CC)=NNC(=O)C(=O)NC1CCCCC1 | 1.13 |
| CCCCCOC(=O)C1=C(C)NC2=C(C(=O)CC(C)(C)C2)C1c1ccncc1 (configuration not stated) | 0.891 |
| O=C1CN(C(=O)CCC2CCCC2)C(c2ccc(F)cc2)c2cc(Cl)ccc2N1 (configuration not stated) | 0.751 |
| Cc1ccc(Nc2nc(-c3ccccn3)cs2)cc1 | 0.127 |
| CC(=O)N(C1=C(N2CCC(C)CC2)C(=O)c2ccccc2C1=O)c1cccc(F)c1 | 0.892 |
| O=C(Nc1ccc(Oc2ccc(OC(F)(F)F)cc2)cc1)C1CC1 | 0.693 |
| CC(=O)Nc1nc(C)c(-c2csc(Nc3ccc(C)cc3)n2)s1 | 0.351 |
| CCOC(=O)c1[nH]nc(C(=O)c2ccccc2)c1-c1ccccc1 | 1.27 |
| CCCNC1=C(N(C(C)=O)c2cccc(F)c2)C(=O)c2ccccc2C1=O | 0.0245 |
| COc1cncc(-c2cncc(-c3ccc(Oc4ccccc4)cc3)n2)c1 | 0.899 |
| COc1ccc(C2CC(=O)C3=C(C2)NC(=O)CC3c2ccc([N+](=O)[O-])cc2)cc1OC (configuration not stated) | 0.406 |
| Oc1c(CN2CCN(Cc3ccc4cccnc4c3O)CC2)ccc2cccnc12 | 0.601 |
| CC12C(=O)N(c3cccc(C(=O)O)c3)C(=O)C1C1c3ccccc3C2c2ccccc21 (configuration not stated) | 1.15 |
| CC(=O)Nc1ccc(-c2nc3c4ccccc4c4ccc(I)cc4c3[nH]2)cc1 | 0.762 |
| CC(=O)N(C1=C(N2CCCC2)C(=O)c2ccccc2C1=O)c1ccc(I)cc1 | 0.879 |
| Cc1cccc(NC(=O)C2C3C=CC4(O3)C2C(=O)N(CC2COc3ccccc3O2)C4C(=O)NC2CCCC(C)C2C)c1 (configuration not stated) | 1.33 |
| CN1CCC(CCNCc2ccc(OCC(O)CN(C)Cc3ccccc3)cc2)CC1 (configuration not stated) | 0.856 |
| O=[N+]([O-])c1cc(Br)c(Nc2ccccc2)c([N+](=O)[O-])c1 | 0.0522 |
| NC(=S)NN=Cc1cc([N+](=O)[O-])ccc1O | 0.176 |
| O=C(CC1OC(=O)c2ccccc21)c1ccc(Cl)cc1 (configuration not stated) | 0.496 |

| SMILES | viability index |
| --- | --- |
| CC(C)(C)c1ccc(Cn2nnc3c(O)nc(C4CCN(C(=O)c5ccccc5)CC4)nc32)cc1 | 0.736 |
| O=C(c1ccccc1)N1CCc2nc(Cc3ccc(F)cc3Cl)sc2C1 | 0.708 |
| C=CCSc1nnc2c(n1)[nH]c1ccc(OCC)cc12 | 0.656 |
| CCCCNC(=O)c1nn(-c2ccc(OC)cc2)c(=O)c2ccccc12 | 0.946 |
| c1ccc(CNc2nc(-c3ccccn3)nnc2-c2ccccc2)cc1 | 0.374 |
| C=CCCC(=O)N1CCC(C(=O)Nc2ccc(-c3nc4ccccc4o3)cc2)CC1 | 0.846 |
| Cc1c2ccccc2cc(Cc2ccccc2)[n+]1C | 0.76 |
| CCn1c(CSc2nc(C)cc(C)n2)nnc1SCC(N)=O | 1.13 |
| O=C(O)CCNc1ccccc1[N+](=O)[O-] | 0.971 |
| CC(C)CN1C(=O)c2ccccc2C(C(=O)Nc2ccc(F)c(Cl)c2)C1c1cccs1 (configuration not stated) | 0.237 |
| CCOc1ccc2nc3cc(NCc4ccco4)ccc3c(N)c2c1 | 0.775 |
| CC(=O)N(C1=C(N(C)C)C(=O)c2ccccc2C1=O)c1ccc(Cl)cc1 | 0.208 |
| CC1(C)C2CCC(C2)C1(C)NC(=S)NN=Cc1ccccn1 (configuration not stated) | 0.0373 |
| COc1ccc(-c2c[n+](CC(=O)c3cccc(OC)c3)c3n2CCC3)cc1 | 0.74 |
| CC(C)CN1C(=O)c2ccccc2C(C(=O)Nc2ccc(C(C)C)cc2)C1c1cccs1 (configuration not stated) | 0.281 |
| CCN1C(=Cc2cccc[n+]2C)C=Cc2ccccc21 | 1.01 |
| CCc1ccc2c(c1)C1(NN=C(c3ccc(C)cc3)S1)C(=O)N2 (configuration not stated) | 0.127 |
| CCN(C(C)=O)C1=C(N2CCOCC2)C(=O)c2ccccc2C1=O | 0.538 |
| Cc1ccnc(Nc2nc(-c3ccccn3)cs2)c1 | 0.0192 |
| C=CCOC(=O)C1=C(C)N2CCSC2=C(C#N)C1c1ccco1 (configuration not stated) | 1.13 |
| O=C(Nc1ccccc1C(=O)O)c1cccc(NC(=O)c2ccco2)c1 | 0.73 |
| COc1cccc(OC)c1C(=O)Nc1cc(C(F)(F)F)ccc1Cl | 0.971 |
| Cc1[nH]c2ccccc2c1C=Cc1cc[n+](C)cc1 | 1.08 |

| SMILES | viability index |
| --- | --- |
| O=C(C=Cc1ccccc1)Nc1ccc(-c2nc3cc(NC(=O)C=Cc4ccccc4)ccc3[nH]2)cc1 | 0.11 |
| CC(C)(C)NC(=S)NN=CC=NNC(=S)NC(C)(C)C | 0.299 |
| Cc1ccc2ccc3ccc(C)nc3c2n1 | 0.0302 |
| CC(=O)N(C1=C(N2CCCC2)C(=O)c2ccccc2C1=O)c1cccc(F)c1 | 1 |
| N#CC(=Cc1ccc(Sc2ccccc2)o1)c1nc2ccccc2[nH]1 | 0.776 |
| COc1ccc2c(c1)OC(O)(C(F)(F)C(F)(F)F)CC2=O (configuration not stated) | 0.6 |
| COc1ccccc1/C=C/CN1CCN(c2ccccn2)CC1 | 1.15 |
| O=[N+]([O-])c1ccc2nc(Nc3ccccc3)c(Nc3ccccc3)nc2c1 | 0.481 |
| CCN1C(=Cc2sc3ccccc3[n+]2C)C=Cc2ccc(C)cc21 | 0.51 |
| COc1ccc(S(=O)(=O)N=C2C=C(Nc3ccccc3OC)C(=O)c3ccccc32)cc1 | 0.0579 |
| COc1ccc2[nH]c(SCC(=O)Nc3cccc(NC(=O)CSc4nc5cc(OC)ccc5[nH]4)n3)nc2c1 | 0.353 |
| CCCn1nc(Oc2nc(NCC)cc(OC)n2)ccc1=O | 0.859 |
| COc1cnc(-c2ccccn2)nc1NC(C)C | 0.0307 |
| O=C(Cc1ccc(Cl)cc1)NNS(=O)(=O)c1ccc([N+](=O)[O-])cc1 | 0.939 |
| Cc1cc(Nc2cccc([N+](=O)[O-])c2)nc2cc(O)ccc12 | 0.819 |
| CCn1c(C=CN(C)c2ccccc2)[n+](CC)c2cc(Cl)ccc21 | 1 |
| O=C(CN1CCN(C(=O)c2ccccc2)CC1)Nc1ccc(-c2nc3cc(NC(=O)CN4CCN(C(=O)c5ccccc5)CC4)ccc3o2)cc1 | 0.951 |
| Cn1c(=O)c(Cl)c2c3c(c(Cl)ccc31)C(=O)c1ccccc1-2 | 0.0761 |
| CCOC(=O)C1=C(C)NC2=C(C(=O)CC(c3ccc(Cl)cc3)C2)C1c1ccc(Br)cc1 (configuration not stated) | 0.725 |
| NC1=NC(c2ccccc2)N(c2ccccc2)C(N)=N1 (configuration not stated) | 1.12 |
| COc1ccc(Cl)cc1NC(=O)C1c2ccccc2C(=O)N(CC(C)C)C1c1cccs1 (configuration not stated) | 0.426 |
| Cc1cc(Nc2ccc(O)cc2)nc2cccc(O)c12 | 0.735 |
| CC(=O)N(C1=C(N2CCOCC2)C(=O)c2ccccc2C1=O)c1cc(C)cc(C)c1 | 0.0695 |

| SMILES | viability index |
| --- | --- |
| C(=NNc1nc2ccccc2[nH]1)c1c[nH]c2ccccc12 | 0.558 |
| CCOc1ccc2[nH]c(=O)c(CN(CCCN3CCOCC3)C(=S)NCCCN(CC)CC)cc2c1 | 0.814 |
| Cc1cc(N2CCC(C)CC2)nc2ccc(NC(=O)c3ccc([N+](=O)[O-])o3)cc12 | 0.12 |
| NC12CC3CC(C1)CC(SSC14CC5CC(CC(N)(C5)C1)C4)(C3)C2 | 0.11 |
| O=[N+]([O-])c1ccc(C=NNc2nc(Nc3ccccc3)nc(Nc3ccccc3)n2)o1 | 0.0664 |
| Cc1c(CN2CCC(N3CCC(C(=O)NC4CC4)CC3)CC2)[nH]c2c(Cl)cccc12 | 0.865 |
| Cc1cc(C)n(-c2ncc(-c3ccc([N+](=O)[O-])cc3)cn2)n1 | 1.02 |
| CC(=O)N(C1=C(N2CCOCC2)C(=O)c2ccccc2C1=O)c1cccc(Cl)c1 | 0.0385 |
| Cc1cccc(CCNc2cc(C)nc3ncnn23)c1 | 0.982 |
| O=C(Nc1ccc(O)cc1)c1cccc(S(=O)(=O)N2CCCCC2)c1 | 1.03 |
| Cc1ccnc(Nc2nc(-c3ccc(Cl)cc3)cs2)c1 | 0.938 |
| COc1ccc(NC(=O)C2c3ccccc3C(=O)N(CC(C)C)C2c2cccs2)cc1OC (configuration not stated) | 0.0723 |
| CCN(CC)CCNc1ccc(Nc2ccnc3cc4ccccc4cc23)cc1 | 0.423 |
| COc1cc(C(=O)Nc2nnc(-c3ccccc3)o2)cc(OC)c1OC | 0.81 |
| Oc1cccc(Nc2nc(NCc3ccco3)c3ccccc3n2)c1 | 0.595 |
| COc1cc(C(c2c(C)n(C)n(-c3ccccc3)c2=O)c2c(C)n(C)n(-c3ccccc3)c2=O)cc(Cl)c1OCc1ccccc1 | 0.699 |
| O=C(Nc1ccc(-n2cnnn2)cc1)C1CCN(Cc2cc3ccccc3o2)CC1 | 0.942 |
| CC(=O)N(C1=C(N2CCCCC2)C(=O)c2ccccc2C1=O)c1cccc(Cl)c1 | 0.144 |
| Cc1ccc(CN2C(=O)C(O)(CC(=O)c3ccccc3)c3ccccc32)cc1 (configuration not stated) | 0.914 |
| N#Cc1cc2nc3c(nc2cc1C#N)-c1ccccc1C3=O | 0.0308 |
| CCOc1cc([N+](=O)[O-])cc(C=Nc2cccc(NC(=O)c3ccco3)c2)c1O | 0.989 |
| Cc1n(C)c2ccccc2[n+]1CC(=O)c1ccccc1 | 0.785 |
| O=[N+]([O-])c1ccc(N2CCCN(C(=S)Nc3ccccc3)CC2)nc1 | 0.0788 |

From the supplement of paper PMC4723716
